Reference: PubChem BioAssay AID1159580 (chemical genetic matrix, 2015)
Values joined by “and” are separate entries in the source; they are usually repeats but may differ in a detail not shown here. Identical values can stand only once. Screen size: about 5,500 compounds; about 2,000 (36%) were called active. About 18% were inconclusive and are not listed. Rule as the data show it: active = normalized growth mostly below about 0.91 (no sharp cut-off); inconclusive = no clear call, values can overlap the other calls; inactive = mostly above about 0.92. This is one part of the list.

Assay: chemical genetic growth profiling, strain panel (AID 1159580);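 also: tested at 20 µM; growth read once vehicle control cultures reached saturation at 30 °C; 1 = growth at the plate median or of vehicle wells; lower values mean less growth of the strain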
Details: growth OD

Measured: normalized growth

CN(C)CCC=C1c2ccccc2C=Cc2ccccc21
active: S. cerevisiae deletion strains, locus YLR039C, strain RIC1, active compounds read low 1.35 [resistant] | S. cerevisiae deletion strains, locus YLR262C, strain YPT6, active compounds read low 1.53 [resistant] | S. cerevisiae deletion strains, locus YLR418C, strain cdc73, active compounds read low 0.811 | S. cerevisiae deletion strains, locus YNL209W, strain ssb2, active compounds read low 0.925
inactive: S. cerevisiae deletion strains, locus YKL009W, strain mrt4, active compounds read low 0.959 | S. cerevisiae deletion strains, locus YKL068W, active compounds read low 0.982 | S. cerevisiae deletion strains, locus YKL085W, strain MDH1 (second series), active compounds read low 0.975 | S. cerevisiae deletion strains, locus YKL085W, strain MDH1, active compounds read low 0.975 | S. cerevisiae deletion strains, locus YKL160W, strain elf1, active compounds read low 0.958 | S. cerevisiae deletion strains, locus YKL190W, strain CNB1, active compounds read low 0.977 | S. cerevisiae deletion strains, locus YKR001C, strain vps1, active compounds read low 1.01 | S. cerevisiae deletion strains, locus YKR026C, strain gcn3, active compounds read low 0.998 | S. cerevisiae deletion strains, locus YKR091W, strain srl3, active compounds read low 0.971 | S. cerevisiae deletion strains, locus YLL001W, strain dnm1, active compounds read low 1.01 | S. cerevisiae deletion strains, locus YLL026W, active compounds read low 0.985 | S. cerevisiae deletion strains, locus YLL041C, strain sdh2, active compounds read low 0.984 | S. cerevisiae deletion strains, locus YLR027C, strain aat2, active compounds read low 0.98 | S. cerevisiae deletion strains, locus YLR058C, strain SHM2, active compounds read low 0.99 | S. cerevisiae deletion strains, locus YLR102C, strain apc9, active compounds read low 0.985 | S. cerevisiae deletion strains, locus YLR113W, strain HOG1, active compounds read low 1.04 | S. cerevisiae deletion strains, locus YLR221C, strain rsa3, active compounds read low 1 | S. cerevisiae deletion strains, locus YLR258W, strain gsy2, active compounds read low 0.989 | S. cerevisiae deletion strains, locus YLR262C, strain YPT6 (second series), active compounds read low 1.02 | S. cerevisiae deletion strains, locus YLR268W, strain sec22, active compounds read low 0.99 | S. cerevisiae deletion strains, locus YLR320W, strain mms22, active compounds read low 1.01 | S. cerevisiae deletion strains, locus YLR330W, strain CHS5, active compounds read low 0.987 | S. cerevisiae deletion strains, locus YLR342W, strain FKS1 (second series), active compounds read low 0.903 | S. cerevisiae deletion strains, locus YLR342W, strain FKS1, active compounds read low 0.979 | S. cerevisiae deletion strains, locus YLR357W, strain rsc2, active compounds read low 1.01 | S. cerevisiae deletion strains, locus YLR370C, strain arc18, active compounds read low 0.988 | S. cerevisiae deletion strains, locus YLR371W, strain rom2, active compounds read low 0.992 | S. cerevisiae deletion strains, locus YLR384C, strain iki3, active compounds read low 0.991 | S. cerevisiae deletion strains, locus YML016C, strain PPZ1, active compounds read low 0.996 | S. cerevisiae deletion strains, locus YML032C, strain rad52, active compounds read low 1.01 | S. cerevisiae deletion strains, locus YML120C, strain ndi1, active compounds read low 1 | S. cerevisiae deletion strains, locus YML124C, strain tub3, active compounds read low 0.997 | S. cerevisiae deletion strains, locus YMR058W, strain fet3, active compounds read low 0.968 | S. cerevisiae deletion strains, locus YMR078C, strain ctf18, active compounds read low 0.984 | S. cerevisiae deletion strains, locus YMR125W, strain sto1, active compounds read low 0.95 | S. cerevisiae deletion strains, locus YMR129W, active compounds read low 0.99 | S. cerevisiae deletion strains, locus YMR205C, strain PFK2, active compounds read low 1 | S. cerevisiae deletion strains, locus YMR223W, strain ubp8, active compounds read low 0.951 | S. cerevisiae deletion strains, locus YMR231W, strain pep5, active compounds read low 0.989 | S. cerevisiae deletion strains, locus YMR263W, strain SAP30, active compounds read low 1 | S. cerevisiae deletion strains, locus YMR307W, strain GAS1, active compounds read low 1.01 and 0.999 | S. cerevisiae deletion strains, locus YNL067W, strain RPL9B, active compounds read low 0.994 | S. cerevisiae deletion strains, locus YNL071W, strain lat1, active compounds read low 0.99 | S. cerevisiae deletion strains, locus YNL153C, strain GIM3, active compounds read low 1.04 and 1 | S. cerevisiae deletion strains, locus YNL175C, strain NOP13, active compounds read low 1.06 | S. cerevisiae deletion strains, locus YNL183C, strain NPR1, active compounds read low 0.955 | S. cerevisiae deletion strains, locus YNL197C, strain WHI3, active compounds read low 1.02 | S. cerevisiae deletion strains, locus YNL224C, strain SQS1, active compounds read low 1.01 | S. cerevisiae deletion strains, locus YNL233W, strain BNI4, active compounds read low 1.02 | S. cerevisiae deletion strains, locus YNL248C, strain rpa49, active compounds read low 0.959 | S. cerevisiae deletion strains, locus YNL250W, strain rad50, active compounds read low 0.985 | S. cerevisiae deletion strains, locus YNL271C, strain bni1, active compounds read low 0.986 | S. cerevisiae deletion strains, locus YNL298W, strain CLA4, active compounds read low 0.988 | S. cerevisiae deletion strains, locus YNL307C, strain MCK1, active compounds read low 0.994 | S. cerevisiae deletion strains, locus YNL322C, strain KRE1 (second series), active compounds read low 0.992 | S. cerevisiae deletion strains, locus YNL322C, strain KRE1, active compounds read low 0.977 | S. cerevisiae deletion strains, locus YNR049C, strain mso1, active compounds read low 0.978 | S. cerevisiae deletion strains, locus YNR052C, strain pop2, active compounds read low 0.948 | S. cerevisiae deletion strains, locus YOL006C, strain TOP1, active compounds read low 0.852 | S. cerevisiae deletion strains, locus YOL012C, strain htz1 0.956 | S. cerevisiae deletion strains, locus YOL147C, strain pex11, active compounds read low 0.996 | S. cerevisiae deletion strains, locus YOR001W, strain rrp6, active compounds read low 0.965 | S. cerevisiae deletion strains, locus YOR061W, strain CKA2, active compounds read low 0.99 | S. cerevisiae deletion strains, locus YOR069W, strain VPS5, active compounds read low 0.983 | S. cerevisiae deletion strains, locus YOR070C, strain gyp1, active compounds read low 0.966 | S. cerevisiae deletion strains, locus YOR080W, strain dia2, active compounds read low 0.98 | S. cerevisiae deletion strains, locus YOR083W, strain WHI5 (second series), active compounds read low 1.08 | S. cerevisiae deletion strains, locus YOR083W, strain WHI5, active compounds read low 0.945 | S. cerevisiae deletion strains, locus YOR106W, strain vam3, active compounds read low 0.89 | S. cerevisiae deletion strains, locus YOR136W, strain idh2, active compounds read low 1.03 | S. cerevisiae deletion strains, locus YOR144C, strain elg1, active compounds read low 1 | S. cerevisiae deletion strains, locus YOR184W, strain ser1, active compounds read low 1.04 | S. cerevisiae deletion strains, locus YOR231W, strain MKK1, active compounds read low 1.02 | S. cerevisiae deletion strains, locus YOR265W, strain rbl2, active compounds read low 0.983 | S. cerevisiae deletion strains, locus YOR270C, strain vph1, active compounds read low 0.809 | S. cerevisiae deletion strains, locus YOR290C, strain snf2, active compounds read low 0.958 | S. cerevisiae deletion strains, locus YOR316C, strain cot1, active compounds read low 0.988 | S. cerevisiae deletion strains, locus YPL051W, strain arl3, active compounds read low 0.964 | S. cerevisiae deletion strains, locus YPL078C, strain atp4, active compounds read low 0.989 | S. cerevisiae deletion strains, locus YPL106C, strain sse1, active compounds read low 0.927 | S. cerevisiae deletion strains, locus YPL240C, strain hsp82, active compounds read low 0.985 | S. cerevisiae deletion strains, locus YPL241C, strain CIN2, active compounds read low 0.978 and 1 | S. cerevisiae deletion strains, locus YPL256C, strain CLN2, active compounds read low 1.01 | S. cerevisiae deletion strains, locus YPR119W, strain clb2, active compounds read low 0.998 | S. cerevisiae deletion strains, locus YPR141C, strain kar3, active compounds read low 0.987 | S. cerevisiae deletion strains, locus YPR163C, strain tif3, active compounds read low 0.988 | S. cerevisiae deletion strains, locus YPR167C, strain met16, active compounds read low 0.992 | S. cerevisiae deletion strains, strain wtn01, active compounds read low 0.981 | S. cerevisiae strains, strain wild type, active compounds read low 0.99
